# From PMC7862700, “An all-to-all approach to the identification of sequence-specific readers for epigenetic DNA modifications on cytosine”
# What was measured:
# Experiment in all cases: DAPPL (digital affinity profiling via proximity ligation, sequencing); 10 mM Tris-HCl pH 7.5, 50 mM NaCl, 1 mM DTT, 4% glycerol, room temperature, 30 min; GST-TFs on glutathione beads, 16-mer random dsDNA library, 0.1% formaldehyde crosslink after washing; high values mean tight binding
# FLI1 = target: T1, FLI1 (Homo sapiens, UniProt Q01543 1-452); details: protein: recombinant; tags: N-terminal GST; dsDNA, one strand shown
# T1 sequence: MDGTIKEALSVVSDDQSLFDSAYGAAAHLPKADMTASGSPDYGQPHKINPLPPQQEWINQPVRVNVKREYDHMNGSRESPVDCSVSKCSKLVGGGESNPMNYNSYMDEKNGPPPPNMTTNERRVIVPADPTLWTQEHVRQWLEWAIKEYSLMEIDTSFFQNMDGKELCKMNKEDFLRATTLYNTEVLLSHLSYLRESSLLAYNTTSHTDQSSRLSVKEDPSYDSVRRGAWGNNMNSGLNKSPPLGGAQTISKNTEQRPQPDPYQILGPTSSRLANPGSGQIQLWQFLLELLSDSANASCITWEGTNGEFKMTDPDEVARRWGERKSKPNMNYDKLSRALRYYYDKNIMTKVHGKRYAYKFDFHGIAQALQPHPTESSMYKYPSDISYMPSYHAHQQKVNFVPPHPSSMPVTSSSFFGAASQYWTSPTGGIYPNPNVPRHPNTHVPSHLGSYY
# How it was run: (§1)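 Sequencing on an Illumina NextSeq500 followed washing, crosslinking with 0.1% formaldehyde, proximity ligation (BsaI/T4 ligase, 1 h, 37 °C) and PCR amplification of pools that had been incubated for 30 min at room temperature with 200 nmole of a random double-stranded 16-mer DNA library in Tris/NaCl/DTT/glycerol buffer. Each pool held DNA-barcoded human transcription factors, expressed in yeast as GST fusions and captured on glutathione beads, plus a tag-only sample. Binding signal is a hexamer's read frequency for a factor divided by its frequency in the tag-only sample.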
# ELK1 = target: T2, ELK1 (Homo sapiens, UniProt P19419 1-428); details: protein: recombinant; tags: N-terminal GST; dsDNA, one strand shown
# T2 sequence: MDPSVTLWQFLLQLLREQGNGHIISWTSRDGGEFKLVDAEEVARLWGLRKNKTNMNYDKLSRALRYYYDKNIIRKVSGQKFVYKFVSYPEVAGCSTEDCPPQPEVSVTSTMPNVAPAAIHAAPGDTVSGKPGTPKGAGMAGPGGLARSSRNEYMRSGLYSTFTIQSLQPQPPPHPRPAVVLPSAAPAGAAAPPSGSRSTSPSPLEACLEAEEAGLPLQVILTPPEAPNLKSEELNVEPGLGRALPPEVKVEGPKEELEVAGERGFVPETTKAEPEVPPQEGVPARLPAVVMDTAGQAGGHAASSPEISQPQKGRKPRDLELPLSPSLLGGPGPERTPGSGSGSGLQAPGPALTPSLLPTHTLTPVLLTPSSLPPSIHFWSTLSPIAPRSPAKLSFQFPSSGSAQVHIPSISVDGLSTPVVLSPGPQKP
# How it was run: as §1
# GABPA = target: T3, GABPA (Homo sapiens, UniProt Q06546 1-454); details: protein: recombinant; tags: N-terminal GST; dsDNA, one strand shown
# T3 sequence: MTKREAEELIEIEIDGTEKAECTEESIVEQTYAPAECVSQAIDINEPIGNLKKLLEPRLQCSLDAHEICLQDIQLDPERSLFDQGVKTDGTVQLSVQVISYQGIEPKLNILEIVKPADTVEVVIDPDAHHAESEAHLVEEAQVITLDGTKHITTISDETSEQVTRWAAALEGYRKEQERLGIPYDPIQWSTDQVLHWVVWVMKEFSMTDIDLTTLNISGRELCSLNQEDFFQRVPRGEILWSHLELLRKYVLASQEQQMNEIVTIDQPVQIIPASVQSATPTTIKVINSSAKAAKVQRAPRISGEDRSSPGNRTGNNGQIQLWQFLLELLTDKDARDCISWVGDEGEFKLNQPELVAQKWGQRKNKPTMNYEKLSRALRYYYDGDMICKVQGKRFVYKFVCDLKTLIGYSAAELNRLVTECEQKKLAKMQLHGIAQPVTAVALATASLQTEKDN
# How it was run: as §1
# ERG = target: T4, ERG (Homo sapiens, UniProt P11308 1-479); details: protein: recombinant; tags: N-terminal GST; dsDNA, one strand shown
# T4 sequence: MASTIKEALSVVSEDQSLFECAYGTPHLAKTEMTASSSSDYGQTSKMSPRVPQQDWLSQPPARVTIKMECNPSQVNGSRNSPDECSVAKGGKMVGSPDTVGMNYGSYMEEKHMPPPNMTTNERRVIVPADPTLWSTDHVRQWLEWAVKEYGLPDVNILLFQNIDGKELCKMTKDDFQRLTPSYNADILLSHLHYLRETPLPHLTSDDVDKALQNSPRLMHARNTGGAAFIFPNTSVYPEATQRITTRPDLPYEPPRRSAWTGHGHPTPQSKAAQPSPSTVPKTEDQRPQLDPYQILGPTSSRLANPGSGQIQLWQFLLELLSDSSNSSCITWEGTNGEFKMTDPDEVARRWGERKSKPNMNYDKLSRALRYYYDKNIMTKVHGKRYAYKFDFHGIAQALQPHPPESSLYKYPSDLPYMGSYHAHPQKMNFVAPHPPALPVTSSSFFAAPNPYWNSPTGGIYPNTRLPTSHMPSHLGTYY
# How it was run: as §1
# ELF1 = ELF1 (Homo sapiens, UniProt P32519 1-619); details: protein: recombinant; tags: N-terminal GST; dsDNA, one strand shown
# Chain of ELF1 (P32519 whole entry): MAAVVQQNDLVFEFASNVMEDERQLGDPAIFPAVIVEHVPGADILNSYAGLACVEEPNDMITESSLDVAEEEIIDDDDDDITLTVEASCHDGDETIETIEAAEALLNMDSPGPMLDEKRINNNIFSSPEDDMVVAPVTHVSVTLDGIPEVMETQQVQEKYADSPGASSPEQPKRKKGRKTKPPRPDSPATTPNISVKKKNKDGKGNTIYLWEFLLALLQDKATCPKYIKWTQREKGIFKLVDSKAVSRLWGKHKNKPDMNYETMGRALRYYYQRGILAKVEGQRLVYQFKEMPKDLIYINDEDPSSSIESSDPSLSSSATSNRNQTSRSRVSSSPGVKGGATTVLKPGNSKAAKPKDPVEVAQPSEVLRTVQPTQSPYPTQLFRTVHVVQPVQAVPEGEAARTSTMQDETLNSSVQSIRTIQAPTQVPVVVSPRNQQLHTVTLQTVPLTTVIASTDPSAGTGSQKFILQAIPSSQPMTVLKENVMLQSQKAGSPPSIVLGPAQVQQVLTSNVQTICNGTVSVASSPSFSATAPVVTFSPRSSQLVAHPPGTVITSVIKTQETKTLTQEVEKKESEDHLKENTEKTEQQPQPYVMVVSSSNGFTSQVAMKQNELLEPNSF
# How it was run: as §1
# EHF = target: T5, EHF (Homo sapiens, UniProt Q9NZC4 1-300); details: protein: recombinant; tags: N-terminal GST; dsDNA, one strand shown
# T5 sequence: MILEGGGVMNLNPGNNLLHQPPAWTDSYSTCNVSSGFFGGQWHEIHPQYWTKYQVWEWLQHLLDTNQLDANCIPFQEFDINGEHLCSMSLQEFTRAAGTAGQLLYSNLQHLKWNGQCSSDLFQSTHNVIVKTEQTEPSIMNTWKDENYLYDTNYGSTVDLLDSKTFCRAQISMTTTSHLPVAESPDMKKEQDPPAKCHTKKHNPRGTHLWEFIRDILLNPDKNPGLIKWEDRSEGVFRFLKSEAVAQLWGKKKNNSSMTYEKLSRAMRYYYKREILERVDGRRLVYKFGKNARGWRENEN
# How it was run: as §1
# SPI1 = SPI1 (Homo sapiens, UniProt P17947 1-270); details: protein: recombinant; tags: N-terminal GST; dsDNA, one strand shown
# How it was run: as §1
# SPIB = SPIB (Homo sapiens, UniProt Q01892 1-262); details: protein: recombinant; tags: N-terminal GST; dsDNA, one strand shown
# Chain of SPIB (Q01892 whole entry): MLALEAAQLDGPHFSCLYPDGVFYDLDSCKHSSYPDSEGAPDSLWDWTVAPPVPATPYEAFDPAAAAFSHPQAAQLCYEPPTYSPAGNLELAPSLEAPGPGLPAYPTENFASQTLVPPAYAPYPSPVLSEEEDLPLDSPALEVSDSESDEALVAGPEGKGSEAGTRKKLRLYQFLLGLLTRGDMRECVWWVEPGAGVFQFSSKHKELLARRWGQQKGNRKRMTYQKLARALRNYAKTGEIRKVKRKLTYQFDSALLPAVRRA
# How it was run: as §1
# ELK3 = target: T6, ELK3 (Homo sapiens, UniProt P41970 1-407); details: protein: recombinant; tags: N-terminal GST; dsDNA, one strand shown
# T6 sequence: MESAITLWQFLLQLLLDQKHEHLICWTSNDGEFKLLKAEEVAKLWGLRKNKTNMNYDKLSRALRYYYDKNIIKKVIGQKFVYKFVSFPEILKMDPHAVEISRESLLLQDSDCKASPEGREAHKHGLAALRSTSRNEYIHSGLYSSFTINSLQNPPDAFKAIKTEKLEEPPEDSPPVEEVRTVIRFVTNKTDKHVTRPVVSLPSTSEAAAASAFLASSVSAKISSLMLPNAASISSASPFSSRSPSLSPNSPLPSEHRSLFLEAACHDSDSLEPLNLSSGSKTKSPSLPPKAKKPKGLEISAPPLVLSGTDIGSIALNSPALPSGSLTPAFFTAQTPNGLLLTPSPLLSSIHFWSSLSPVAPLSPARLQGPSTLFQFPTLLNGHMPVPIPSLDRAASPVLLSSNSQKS
# How it was run: as §1
# FEV = target: T7, FEV (Homo sapiens, UniProt Q99581 1-238); details: protein: recombinant; tags: N-terminal GST; dsDNA, one strand shown
# T7 sequence: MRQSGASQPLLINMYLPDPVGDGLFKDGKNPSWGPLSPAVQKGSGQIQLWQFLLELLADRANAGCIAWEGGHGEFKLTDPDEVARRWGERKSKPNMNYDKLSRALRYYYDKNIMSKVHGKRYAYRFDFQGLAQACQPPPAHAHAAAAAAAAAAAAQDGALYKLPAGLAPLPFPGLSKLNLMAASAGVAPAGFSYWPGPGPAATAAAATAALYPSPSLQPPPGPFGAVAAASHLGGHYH
# How it was run: as §1
# ETV5 = ETV5 (Homo sapiens, UniProt P41161 1-510); details: protein: recombinant; tags: N-terminal GST; dsDNA, one strand shown
# Chain of ETV5 (P41161 whole entry): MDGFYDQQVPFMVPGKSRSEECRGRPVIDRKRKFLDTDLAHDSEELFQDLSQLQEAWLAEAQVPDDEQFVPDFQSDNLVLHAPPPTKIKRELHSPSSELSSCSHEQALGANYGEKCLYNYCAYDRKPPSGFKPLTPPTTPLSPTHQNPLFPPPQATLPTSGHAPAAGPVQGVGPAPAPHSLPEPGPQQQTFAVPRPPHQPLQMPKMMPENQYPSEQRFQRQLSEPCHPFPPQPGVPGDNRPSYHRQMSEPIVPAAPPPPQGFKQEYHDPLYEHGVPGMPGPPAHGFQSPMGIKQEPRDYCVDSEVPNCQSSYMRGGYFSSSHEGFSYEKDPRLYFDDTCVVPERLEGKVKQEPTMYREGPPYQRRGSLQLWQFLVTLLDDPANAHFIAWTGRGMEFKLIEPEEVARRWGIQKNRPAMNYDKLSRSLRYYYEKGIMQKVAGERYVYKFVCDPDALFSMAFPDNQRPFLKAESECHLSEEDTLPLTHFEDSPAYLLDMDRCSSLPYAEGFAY
# How it was run: as §1
# HSF1 = HSF1 (Homo sapiens, UniProt Q00613 1-529); details: protein: recombinant; tags: N-terminal GST; chain copies: 3; dsDNA, one strand shown
# Chain of HSF1 (Q00613 whole entry): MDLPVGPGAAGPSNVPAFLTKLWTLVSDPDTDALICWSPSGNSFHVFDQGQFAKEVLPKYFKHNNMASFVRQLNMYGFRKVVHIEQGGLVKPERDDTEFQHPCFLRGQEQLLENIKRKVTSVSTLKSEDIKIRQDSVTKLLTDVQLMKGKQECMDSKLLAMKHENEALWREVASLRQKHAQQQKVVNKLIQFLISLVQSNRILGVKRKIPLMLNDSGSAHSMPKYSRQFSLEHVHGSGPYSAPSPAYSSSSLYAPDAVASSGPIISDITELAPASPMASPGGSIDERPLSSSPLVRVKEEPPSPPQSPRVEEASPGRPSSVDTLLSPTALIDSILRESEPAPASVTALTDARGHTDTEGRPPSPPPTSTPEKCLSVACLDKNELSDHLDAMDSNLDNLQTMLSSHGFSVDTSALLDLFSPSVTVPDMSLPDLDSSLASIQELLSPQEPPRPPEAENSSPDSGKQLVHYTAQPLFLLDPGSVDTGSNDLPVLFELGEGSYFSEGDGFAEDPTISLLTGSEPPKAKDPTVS
# How it was run: as §1
# SPIC = target: T8, SPIC (Homo sapiens, UniProt Q8N5J4 1-248); details: protein: recombinant; tags: N-terminal GST; dsDNA, one strand shown
# T8 sequence: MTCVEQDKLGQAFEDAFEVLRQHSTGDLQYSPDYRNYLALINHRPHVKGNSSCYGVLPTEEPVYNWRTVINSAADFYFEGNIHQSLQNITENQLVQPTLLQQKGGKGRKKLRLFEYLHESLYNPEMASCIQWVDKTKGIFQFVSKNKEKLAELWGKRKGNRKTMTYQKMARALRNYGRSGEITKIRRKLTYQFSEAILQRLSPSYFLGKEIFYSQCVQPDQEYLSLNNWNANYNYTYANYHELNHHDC
# How it was run: as §1
# ELF4 = ELF4 (Homo sapiens, UniProt Q99607 1-663); details: protein: recombinant; tags: N-terminal GST; dsDNA, one strand shown
# Chain of ELF4 (Q99607 whole entry): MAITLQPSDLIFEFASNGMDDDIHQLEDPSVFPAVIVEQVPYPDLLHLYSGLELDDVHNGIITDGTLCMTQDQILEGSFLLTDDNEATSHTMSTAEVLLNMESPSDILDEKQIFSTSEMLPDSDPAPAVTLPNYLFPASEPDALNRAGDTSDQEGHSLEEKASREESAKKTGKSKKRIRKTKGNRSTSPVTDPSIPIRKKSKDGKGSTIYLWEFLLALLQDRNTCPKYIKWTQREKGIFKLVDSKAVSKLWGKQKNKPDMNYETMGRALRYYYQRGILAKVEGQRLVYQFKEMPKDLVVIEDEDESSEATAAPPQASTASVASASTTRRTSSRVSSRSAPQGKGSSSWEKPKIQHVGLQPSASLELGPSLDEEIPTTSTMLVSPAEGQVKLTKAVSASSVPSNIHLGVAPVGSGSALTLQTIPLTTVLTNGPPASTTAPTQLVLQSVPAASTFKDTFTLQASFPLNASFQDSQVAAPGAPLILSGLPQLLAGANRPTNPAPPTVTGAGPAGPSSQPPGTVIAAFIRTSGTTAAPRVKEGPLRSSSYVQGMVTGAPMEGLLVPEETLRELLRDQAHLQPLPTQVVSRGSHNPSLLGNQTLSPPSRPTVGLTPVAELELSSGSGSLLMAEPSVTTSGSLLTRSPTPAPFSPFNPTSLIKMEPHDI
# How it was run: as §1
# ELK4 = target: T9, ELK4 (Homo sapiens, UniProt P28324-2 1-405); details: protein: recombinant; tags: N-terminal GST; dsDNA, one strand shown
# T9 sequence: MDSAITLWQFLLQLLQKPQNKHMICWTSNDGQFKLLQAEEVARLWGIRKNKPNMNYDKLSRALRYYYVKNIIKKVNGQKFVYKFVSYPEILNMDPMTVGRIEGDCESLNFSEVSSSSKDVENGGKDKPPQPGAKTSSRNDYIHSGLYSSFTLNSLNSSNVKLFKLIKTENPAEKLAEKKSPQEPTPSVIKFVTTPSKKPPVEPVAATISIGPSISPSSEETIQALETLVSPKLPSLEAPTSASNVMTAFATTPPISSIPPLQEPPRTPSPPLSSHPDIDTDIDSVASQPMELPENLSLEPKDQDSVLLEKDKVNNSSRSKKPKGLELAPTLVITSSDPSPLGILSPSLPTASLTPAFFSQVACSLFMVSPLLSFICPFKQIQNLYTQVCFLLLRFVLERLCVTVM
# How it was run: as §1
# ETV2 = target: T10, ETV2 (Homo sapiens, UniProt O00321 1-342); details: protein: recombinant; tags: N-terminal GST; dsDNA, one strand shown
# T10 sequence: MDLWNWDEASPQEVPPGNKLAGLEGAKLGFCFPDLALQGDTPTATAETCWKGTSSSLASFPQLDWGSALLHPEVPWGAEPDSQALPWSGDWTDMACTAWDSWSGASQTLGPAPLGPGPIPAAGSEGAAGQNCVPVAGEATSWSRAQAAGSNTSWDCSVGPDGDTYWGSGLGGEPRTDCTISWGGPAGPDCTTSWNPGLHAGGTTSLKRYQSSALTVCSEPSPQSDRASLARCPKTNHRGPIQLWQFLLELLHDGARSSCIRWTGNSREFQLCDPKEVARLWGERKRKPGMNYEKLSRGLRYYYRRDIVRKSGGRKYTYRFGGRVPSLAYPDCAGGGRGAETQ
# How it was run: as §1
# ELF3 = target: T11, ELF3 (Homo sapiens, UniProt P78545 1-371); details: protein: recombinant; tags: N-terminal GST; dsDNA, one strand shown
# T11 sequence: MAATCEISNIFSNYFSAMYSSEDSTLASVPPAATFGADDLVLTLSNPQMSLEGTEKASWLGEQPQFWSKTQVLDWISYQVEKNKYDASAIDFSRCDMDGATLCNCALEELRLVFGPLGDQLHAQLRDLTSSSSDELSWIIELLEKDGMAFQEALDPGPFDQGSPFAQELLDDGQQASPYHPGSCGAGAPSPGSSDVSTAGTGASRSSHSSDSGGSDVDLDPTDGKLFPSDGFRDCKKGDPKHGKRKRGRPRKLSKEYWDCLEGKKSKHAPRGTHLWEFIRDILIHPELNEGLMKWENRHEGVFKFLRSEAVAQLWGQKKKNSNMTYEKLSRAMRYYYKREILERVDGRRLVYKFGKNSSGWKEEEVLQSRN
# How it was run: as §1
# CRX = CRX (Homo sapiens, UniProt O43186 1-299); details: protein: recombinant; tags: N-terminal GST; dsDNA, one strand shown
# Chain of CRX (O43186 whole entry): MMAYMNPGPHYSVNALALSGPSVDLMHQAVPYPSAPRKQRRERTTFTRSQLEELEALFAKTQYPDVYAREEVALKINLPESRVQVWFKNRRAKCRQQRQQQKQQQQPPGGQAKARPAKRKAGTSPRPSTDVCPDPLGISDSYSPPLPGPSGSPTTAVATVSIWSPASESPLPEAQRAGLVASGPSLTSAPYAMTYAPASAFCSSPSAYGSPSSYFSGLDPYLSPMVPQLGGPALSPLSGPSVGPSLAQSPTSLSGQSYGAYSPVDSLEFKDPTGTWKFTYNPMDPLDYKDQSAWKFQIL
# How it was run: as §1
# ETV1 = ETV1 (Homo sapiens, UniProt P50549 1-477); details: protein: recombinant; tags: N-terminal GST; dsDNA, one strand shown
# Chain of ETV1 (P50549 whole entry): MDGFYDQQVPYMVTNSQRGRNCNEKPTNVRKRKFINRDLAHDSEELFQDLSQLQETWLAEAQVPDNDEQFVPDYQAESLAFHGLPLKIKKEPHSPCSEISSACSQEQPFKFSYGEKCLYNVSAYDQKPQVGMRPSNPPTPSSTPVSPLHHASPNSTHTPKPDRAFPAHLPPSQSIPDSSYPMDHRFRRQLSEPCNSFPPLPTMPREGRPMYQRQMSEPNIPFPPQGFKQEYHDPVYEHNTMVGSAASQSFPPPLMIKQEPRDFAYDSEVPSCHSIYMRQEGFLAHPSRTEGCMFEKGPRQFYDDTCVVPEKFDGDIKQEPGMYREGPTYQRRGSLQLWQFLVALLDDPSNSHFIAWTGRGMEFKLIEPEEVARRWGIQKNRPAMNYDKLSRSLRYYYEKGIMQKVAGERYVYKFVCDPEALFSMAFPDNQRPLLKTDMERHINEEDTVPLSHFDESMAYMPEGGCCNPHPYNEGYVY
# How it was run: as §1
sequence,measurement,setting,value
ATTTAC,binding signal,FLI1,"1.22 fold enrichment (6-mer frequency, TF over GST control)"
same,binding signal,ELK1,"1.29 fold enrichment (6-mer frequency, TF over GST control)"
same,binding signal,GABPA,"1.23 fold enrichment (6-mer frequency, TF over GST control)"
same,binding signal,ERG,"1.27 fold enrichment (6-mer frequency, TF over GST control)"
same,binding signal,ELF1,"1.28 fold enrichment (6-mer frequency, TF over GST control)"
same,binding signal,EHF,"1.33 fold enrichment (6-mer frequency, TF over GST control)"
same,binding signal,SPI1,"1.28 fold enrichment (6-mer frequency, TF over GST control)"
same,binding signal,SPIB,"1.23 fold enrichment (6-mer frequency, TF over GST control)"
same,binding signal,ELK3,"1.21 fold enrichment (6-mer frequency, TF over GST control)"
same,binding signal,FEV,"1.3 fold enrichment (6-mer frequency, TF over GST control)"
same,binding signal,ETV5,"1.33 fold enrichment (6-mer frequency, TF over GST control)"
same,binding signal,HSF1,"1.38 fold enrichment (6-mer frequency, TF over GST control)"
same,binding signal,SPIC,"1.2 fold enrichment (6-mer frequency, TF over GST control)"
same,binding signal,ELF4,"1.33 fold enrichment (6-mer frequency, TF over GST control)"
same,binding signal,ELK4,"1.23 fold enrichment (6-mer frequency, TF over GST control)"
same,binding signal,ETV2,"1.16 fold enrichment (6-mer frequency, TF over GST control)"
same,binding signal,ELF3,"1.27 fold enrichment (6-mer frequency, TF over GST control)"
same,binding signal,CRX,"1.75 fold enrichment (6-mer frequency, TF over GST control)"
same,binding signal,ETV1,"1.22 fold enrichment (6-mer frequency, TF over GST control)"
